High-throughput results (PubChem)
In the library only some 2.9% were active in any assay of this set; here they are far more common.
HEK293 tox – cytotoxicity counter-screen for GLP-1 receptor inverse agonists. HEK293 cAMP-luciferase reporter cells, luminescence, 24 h. Potency, µM (top dose mostly 38.3 µM), for inactives: top-dose activity change, negative = inhibition, most hits filed as inhibitors. 410,000 compounds, 0.13% hits;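 further: loss of luciferase light is scored as toxicity; potency means the concentration at half of the fitted maximal effect; on the % scale 0 is the no-effect control and ±100 the full control effect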
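Step one: seed cells (200 cells/uL, DMEM with 10% Nu serum, 1% pen-strep). Step two: 12-hour incubation at 37 deg C. Step three: pin 23 nL compound, incubate 24 hr. Step four: add luciferase reagent, read luminescence 12 min later.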
ClpP mod – qHTS Assay for Activators of ClpP; ATP-dependent Clp protease proteolytic subunit (Bacillus subtilis (strain 168)), P80244; purified B. subtilis ClpP, FRET peptide cleavage, 20 min; Potency, µM (doses to about 57.5 µM), inactives show at the top dose activity change, negative = active; 340,000 compounds, 1.9% hits; active means well fitted falling curve with a large enough effect; inconclusive means small, poorly fitted or top-dose-only effect; inactive means no such curve, though single readings can be large or run the other way; further: potency means the concentration at half of the fitted maximal effect; the source files actives as falling curves though it sought activators and does not explain the sign; nearly all actives have a fitted effect of over 65% in size
Target sequence (P80244 whole entry, looked up): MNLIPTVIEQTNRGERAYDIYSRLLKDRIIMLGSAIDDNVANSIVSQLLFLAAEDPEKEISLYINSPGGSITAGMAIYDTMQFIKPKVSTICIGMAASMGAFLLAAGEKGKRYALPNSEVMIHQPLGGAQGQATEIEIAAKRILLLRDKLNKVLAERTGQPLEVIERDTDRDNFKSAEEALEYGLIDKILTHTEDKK
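Purified B. subtilis ClpP, 10 microg/mL final in Tris/HCl pH8 with KCl, BSA, glycerol and Tween-20, cleaved an Abz/nitrotyrosine-quenched decapeptide. Fluorescence (ex 320, em 430) was read at 0 and 20 min at room temperature. Delta was normalized to 5.8 microM ADEP and DMSO/no-enzyme controls.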
LDHA inh – inhibitors of human lactate dehydrogenase A | P00338 | AID 1347041 | 480,000 compounds, 0.15% hits | purified LDHA, NADH/diaphorase-resazurin fluorescence; active compounds read low | activity change, % (values are at about 110 or 230 µM); in the data active means activity change below about -30%; inconclusive means mostly about -25% to -30%;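 further: plate controls were DMSO wells for no effect and wells without enzyme for full effect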
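Human LDH5 (2 nM) was incubated with 0.06 mM NADH and 0.2 mM pyruvate for 5 min at room temperature in Tris pH 7.4. Remaining NADH was coupled through diaphorase/resazurin, and resorufin fluorescence was read at 0 and 20 min.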
GLP-1R agonist – GLP-1 receptor (human) agonism; P43220; HEK293 GLP-1R CRE-luciferase, luminescence, 4-6 h; cells express a hypersensitive GLP-1R form; Potency, µM (highest dose often 45.6 µM), for the others: at the top dose activation, most hits filed as activators; 380,000 compounds, 0.007% hits; AID 624172; further: potency means the concentration at half of the fitted maximal effect; % of control where 0% means no effect
Target sequence (P43220 whole entry, looked up): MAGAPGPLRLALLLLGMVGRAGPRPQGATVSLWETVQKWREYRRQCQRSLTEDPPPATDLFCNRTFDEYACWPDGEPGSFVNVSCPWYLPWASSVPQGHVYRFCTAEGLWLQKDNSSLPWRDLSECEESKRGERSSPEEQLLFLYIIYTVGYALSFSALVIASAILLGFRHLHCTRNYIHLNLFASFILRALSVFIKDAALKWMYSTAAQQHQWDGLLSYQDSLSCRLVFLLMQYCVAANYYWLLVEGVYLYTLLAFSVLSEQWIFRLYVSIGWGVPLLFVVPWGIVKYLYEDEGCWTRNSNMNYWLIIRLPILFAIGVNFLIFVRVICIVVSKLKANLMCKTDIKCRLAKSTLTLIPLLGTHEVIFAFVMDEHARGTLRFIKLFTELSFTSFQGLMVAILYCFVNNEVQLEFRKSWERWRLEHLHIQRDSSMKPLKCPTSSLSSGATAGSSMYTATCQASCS
GLP-1R inv ag – acts as inverse agonist at human GLP-1 receptor; P43220; HEK293 GLP-1R CRE-luciferase, luminescence, 24 h; GLP-1R form is constitutively active; Potency, µM (top dose mostly 38.3 µM), for inactives: at the highest dose activity change, negative = inhibition, hits mostly inhibitors; 410,000 compounds, 1.6% hits; further: potency means the concentration at half of the fitted maximal effect; on the % scale 0 is the no-effect control and ±100 the full control effect; nearly all actives have a fitted effect of over 55% in size
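Inverse agonism was detected as reduced cAMP-driven luciferase luminescence after 24 h compound treatment. The cells were HEK293 clones expressing constitutively active human GLP-1R with the reporter. Reporter-only and GPR119 cell lines served as counterscreen controls.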
p53 reactivation – re-activators of mutant p53; H1299 p53-A138V BP100-luciferase reporter, luminescence, 24 h; Potency, µM (doses to about 92.2 µM), for inactives: at the highest dose activity change, positive = activation, hits mostly activators; 320,000 compounds, 0.063% hits; AID 504706; further: potency means the concentration at half of the fitted maximal effect; % of control where 0% means no effect; nearly all actives have a fitted effect of over 45% in size
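H1299 (p53-null), stable ts p53-A138V + BP100-Luc; 1000 cells/well, Opti-MEM/10% FBS; cpd 4 pt, 1:5; 24 h, 37 deg C, 5% CO2; detection reagent 10 min RT; luminescence.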
* hit, by the source's call; ? = inconclusive; / = no result shown. Unless noted, the call rests on the fitted dose curve; in most records, active means well fitted curve in the direction sought with a large enough effect; inconclusive means small, poorly fitted or top-dose-only effect, or another doubt; inactive means no such curve, though single readings can be large; an effect the other way counts as inactive or inconclusive.

SMILES	HEK293 tox	ClpP mod	LDHA inh	GLP-1R agonist	GLP-1R inv ag	p53 reactivation
Cc1ccc(S(=O)(=O)N2CCC(C(=O)Nc3cc(C(F)(F)F)ccc3N3CCOCC3)CC2)cc1C	-10%	/	-2	6%	13µM*	7%
O=C(CSC1=Nc2ccccc2C2=NC(c3ccccc3)C(=O)N12)NC1CCCCC1 (centres undefined)	8%	11µM*	-2	12%	0%	3%
CCc1cc(SC#N)cc(C)c1NC(=O)CCl	-5%	-4%	-8	-5%	?	-19%
Cc1cc(C(=O)N2CCN(S(=O)(=O)c3ccccc3)CC2)c(C)o1	7%	-3%	3	0%	7%	5%
COCCN(C(=O)CSc1nc2ccccc2o1)c1c(N)n(Cc2ccccc2)c(=O)[nH]c1=O	-8%	0%	-8	13%	7%	-3%
O=C(NCc1ccncc1)c1ccc(NS(=O)(=O)c2ccc3[nH]c(=O)[nH]c3c2)cc1	/	/	0	/	/	/
CC(NC(=O)c1cccs1)C1CCCO1 (centres undefined)	-2%	28µM*	-7	-8%	9%	3%
Cc1ccc(CSc2nc3c(c(=O)[nH]2)C(c2ccncc2)C2=C(CCCC2=O)N3)cc1 (centres undefined)	-23%	14µM*	-15	-11%	5%	-9%
CC(C(=O)NC1CCCC1)N(C(=O)c1ccc(-c2ccccc2)[nH]1)c1ccccc1F (centres undefined)	1%	32µM*	-6	-12%	0%	-1%
CCOC(=O)N1C/C(=C\c2ccccc2)C(=O)/C(=C/c2ccccc2)C1	4%	0%	-4	14%	2%	?
Cc1cccc(C2c3[nH]c4ccccc4c3CCN2C(=O)c2noc3c2CCCC3)n1 (centres undefined)	-9%	0%	0	17%	7.1µM*	-1%
Cc1sc(NC(=O)c2ccco2)c(CN2CCN(c3ccccc3)CC2)c1C	-10%	?	-2	1%	0%	7%
C#CCOCCOCCOCCNc1nc(N2CCN(C(=O)Cn3cc(CCCCN)nn3)CC2)nc(N2CCN(C(=O)[C@H]([C@@H](C)CC)n3cc(CCCN=C(N)N)nn3)CC2)n1	5%	1%	1	0%	6%	1%
O=C(c1ccc(Cl)cc1)N1CCCC(C(=O)N2CCN(c3ccccc3)CC2)C1 (centres undefined)	11%	-1%	0	-2%	1%	-4%
CC1CN(Cc2ccccc2)c2ccccc2NC1=S (centres undefined)	?	1%	-8	-3%	11µM*	-20%
CC(Oc1ccccc1)c1ccnc2nc(/N=C/N(C)C)nn12 (centres undefined)	-17%	28µM*	-6	5%	4%	-29%
O=C(NC1CCCC1)c1cc2c(F)cccc2s1	/	/	-30*	/	/	/
O=C(Nc1ccc(OC(F)(F)F)cc1)Nc1cccc([N+](=O)[O-])c1	5.6µM*	1%	-5	-15%	2.5µM*	35µM*
Cc1nnc(SC(C)C(=O)NC2CCCCC2C)s1 (centres undefined)	8%	-2%	-4	4%	14%	10%
CCc1nc2c(c(SC)nn2-c2ccccc2)c(N)c1C(=O)OC	6%	32µM*	-7	4%	32%	-1%
Cc1ccc(-c2cc(C(=O)NCC(c3ccccc3)N(C)C)c3ccccc3n2)o1 (centres undefined)	69%	/	-5	17%	?	3%
O=C(Oc1ccccc1)c1ccccc1OS(=O)(=O)c1ccccc1	-16%	-2%	-8	1%	-17%	-6%
Cc1ccc(/C=N/NC(=O)c2ccc(N(C)S(=O)(=O)c3ccccc3)cc2)cc1	-18%	/	-7	9%	10µM*	-7%
CC(C)(C)c1ccc(-c2nnc(SCCC#N)n2C2CCCC2)cc1	-16%	-1%	-1	3%	10µM*	-1%
O=C(NC(=S)N(Cc1ccccc1)Cc1ccccc1)C1CCCCC1	-16%	1%	0	0%	-22%	2%
SMILES	HEK293 tox	ClpP mod	LDHA inh	GLP-1R agonist	GLP-1R inv ag	p53 reactivation
Cc1cc2c(cc1C)NC(=O)CC(C(F)(F)C(F)(F)C(F)(F)F)=N2	-11%	-1%	-1	-1%	?	10%
O=C(c1ccc(-n2cncn2)c([N+](=O)[O-])c1)N1CCN(S(=O)(=O)c2ccccc2F)CC1	18%	14µM*	0	-10%	0%	24%
CCOC(=O)C1(Cc2ccccc2)CCCN(C2CCN(C(C)=O)CC2)C1 (centres undefined)	14%	/	-5	7%	6%	2%
Cc1cc(C(=O)Nc2sc3c(c2C#N)CCC(C)C3)cs1 (centres undefined)	21%	25µM*	-5	-2%	35%	25%
O=C(Nc1ccc(F)cc1)c1ccc(NC(=O)C2CCCO2)cc1 (centres undefined)	-3%	1%	-4	1%	0%	17%
CCn1c(SCC(=O)N(C)CC(=O)Nc2ccc(OC)cc2)nnc1-c1ccco1	0%	-5%	0	10%	1%	-2%
CCc1ccc(CNC(=O)c2nn(-c3ccc(CC)cc3)nc2CO)cc1	/	/	-1	/	/	/
Cc1ccc(OCC(=O)c2cc(C)n(-c3cc(C)on3)c2C)c([N+](=O)[O-])n1	?	2%	14	6%	43%	?
N#Cc1ccccc1S(=O)(=O)N1CCN(C(=O)CN2CCCSc3ccccc32)CC1	-4%	0%	-2	-6%	-3%	10%
COc1cccc(NC(=S)NC2CC(C)CC(C)(C)C2)c1 (centres undefined)	?	1%	5	0%	8.9µM*	/
O=C(CN1C(=O)NC(c2ccccc2)(c2ccccc2)C1=O)N1CCN(c2ccc(F)cc2)CC1	?	-2%	1	0%	7.9µM*	-4%
NC(=O)c1c(NC(=O)COC(=O)CSc2nnc(-c3ccc(Cl)cc3)o2)sc2c1CCC2	-13%	17%	-5	-5%	7%	2%
S=C(Nc1ccccn1)c1ccccn1	1µM*	-1%	-2	-17%	0.89µM*	?
Cc1c(C(=O)NC(C)c2ccccc2)sc2ncnc(N(C)C3CCCCC3)c12 (centres undefined)	7%	?	-7	/	11µM*	/
COC(=O)c1ccc(C2/C(=C(\O)c3ccc(OC)c(C)c3)C(=O)C(=O)N2c2cc(C)on2)cc1 (centres undefined)	63%	-15%	4	-4%	2%	8%
C(#CC12CC3CC(CC(C3)C1)C2)CN1CCOCC1	1%	0%	1	-1%	-10%	2%
CCOC(=O)CC1(CC(=O)OCC)NC(=O)c2c(C)sc(C(=O)OCC)c2N1	4%	35µM*	-7	2%	33%	-11%
COc1ccc(-c2[nH]nc3oc(=O)cc(C)c23)cc1	2%	?	0	9%	53%	/
Cc1ccccc1S(=O)(=O)N1[C@@H](c2ccc(Cl)cc2)C(C(=O)O)=CC[C@H]1c1ccc(Cl)cc1	-18%	-7%	-10	2%	8.9µM*	-2%
COc1ccc(NC(=O)C2=C(C)C(=O)OC23CCC(C)CC3)cc1Cl (centres undefined)	-7%	-5%	2	1%	7.9µM*	-2%
CCCNC(=O)N1CCN(c2nc(C(C)C)c3c(c2C#N)CC(C)(C)OC3)CC1	-6%	5%	-9	-7%	-30%	-4%
CC(=O)NNC(=O)c1[nH]c2ccc(Br)cc2c1-c1ccccc1	0%	-2%	-1	-4%	10µM*	1%
